Data as given in the supplement of paper PMC11732987, “Enantioselective OTUD7B fragment discovery through chemoproteomics screening and high-throughput optimisation” (Communications Chemistry, 2025).

Columns and labels:
Test in all cases: log2 ratio of Biotin-Ahx-Ub-VS probe labelling (fragment/DMSO); higher = less target engagement (more negative = stronger competition), active = hit call of the paper (q ≤ 0.05, log2 ratio ≤ -1)
Conditions in all cases: compound concentration: 200 uM; treatment time: 3 h
[1] = molecular target: T1, USP42 (UniProt Q9H9J4)
T1 sequence (whole entry): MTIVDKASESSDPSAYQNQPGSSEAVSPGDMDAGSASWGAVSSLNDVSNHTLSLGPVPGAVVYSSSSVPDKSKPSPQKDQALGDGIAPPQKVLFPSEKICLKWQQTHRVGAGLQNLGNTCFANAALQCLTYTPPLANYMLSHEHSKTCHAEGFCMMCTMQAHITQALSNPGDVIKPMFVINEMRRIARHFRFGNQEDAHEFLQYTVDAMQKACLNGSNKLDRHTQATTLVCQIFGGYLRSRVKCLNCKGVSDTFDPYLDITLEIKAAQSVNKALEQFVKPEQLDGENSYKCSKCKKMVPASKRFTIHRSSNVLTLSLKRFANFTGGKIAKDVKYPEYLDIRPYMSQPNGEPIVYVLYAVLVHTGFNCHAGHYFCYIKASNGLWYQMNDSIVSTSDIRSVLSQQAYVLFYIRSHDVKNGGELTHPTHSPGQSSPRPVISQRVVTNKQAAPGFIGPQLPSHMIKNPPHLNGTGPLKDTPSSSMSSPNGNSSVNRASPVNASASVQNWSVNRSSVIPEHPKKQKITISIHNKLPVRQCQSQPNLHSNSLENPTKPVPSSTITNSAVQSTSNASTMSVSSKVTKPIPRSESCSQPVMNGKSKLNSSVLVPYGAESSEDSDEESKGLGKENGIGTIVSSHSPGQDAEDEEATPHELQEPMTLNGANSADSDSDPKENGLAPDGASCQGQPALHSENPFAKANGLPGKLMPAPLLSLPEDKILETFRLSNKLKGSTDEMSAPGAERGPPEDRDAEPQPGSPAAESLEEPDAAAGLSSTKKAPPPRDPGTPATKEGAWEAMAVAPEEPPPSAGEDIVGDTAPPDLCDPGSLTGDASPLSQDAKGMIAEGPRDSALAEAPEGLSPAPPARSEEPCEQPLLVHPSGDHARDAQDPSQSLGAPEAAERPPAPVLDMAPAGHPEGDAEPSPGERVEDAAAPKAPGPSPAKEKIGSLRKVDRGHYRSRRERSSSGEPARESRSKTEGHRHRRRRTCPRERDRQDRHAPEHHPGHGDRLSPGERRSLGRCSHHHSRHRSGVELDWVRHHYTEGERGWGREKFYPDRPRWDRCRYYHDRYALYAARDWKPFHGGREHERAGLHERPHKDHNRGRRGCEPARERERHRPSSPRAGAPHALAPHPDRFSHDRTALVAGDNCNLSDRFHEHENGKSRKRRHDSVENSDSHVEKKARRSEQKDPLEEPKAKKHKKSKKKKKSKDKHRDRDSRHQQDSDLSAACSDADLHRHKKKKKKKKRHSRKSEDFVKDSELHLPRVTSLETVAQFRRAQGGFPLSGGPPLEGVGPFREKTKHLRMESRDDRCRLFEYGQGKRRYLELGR
Summary of the method: (§1)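 Triplicate samples of HEK293T lysate, 495 µg each, received fragment at 200 µM or vehicle for 3 h, followed by Biotin-Ahx-Ub-VS (0.5 µM final) for 1 h. After NeutrAvidin enrichment of labelled DUBs and LysC/trypsin digestion, peptides were run by diaPASEF LC-MS/MS. The values are average log2 fragment/vehicle ratios from global-median-normalised Spectronaut label-free quantities, tested by unpaired t-test on proteins having ≥2 unique peptides.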

[2] = molecular target: USP46 (UniProt P62068)
Chain of USP46 (P62068 whole entry): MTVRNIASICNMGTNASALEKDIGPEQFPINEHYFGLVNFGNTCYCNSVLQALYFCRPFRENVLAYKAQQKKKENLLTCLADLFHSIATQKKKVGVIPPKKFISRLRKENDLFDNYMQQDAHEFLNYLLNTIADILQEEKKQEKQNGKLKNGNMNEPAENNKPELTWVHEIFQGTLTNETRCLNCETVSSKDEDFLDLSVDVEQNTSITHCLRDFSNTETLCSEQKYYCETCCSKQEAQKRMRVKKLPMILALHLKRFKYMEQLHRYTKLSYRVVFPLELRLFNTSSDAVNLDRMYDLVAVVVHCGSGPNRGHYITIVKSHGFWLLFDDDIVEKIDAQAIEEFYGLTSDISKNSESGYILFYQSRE
Summary of the method: as §1

[3] = molecular target: T2, USP47 (UniProt Q96K76)
T2 sequence (whole entry): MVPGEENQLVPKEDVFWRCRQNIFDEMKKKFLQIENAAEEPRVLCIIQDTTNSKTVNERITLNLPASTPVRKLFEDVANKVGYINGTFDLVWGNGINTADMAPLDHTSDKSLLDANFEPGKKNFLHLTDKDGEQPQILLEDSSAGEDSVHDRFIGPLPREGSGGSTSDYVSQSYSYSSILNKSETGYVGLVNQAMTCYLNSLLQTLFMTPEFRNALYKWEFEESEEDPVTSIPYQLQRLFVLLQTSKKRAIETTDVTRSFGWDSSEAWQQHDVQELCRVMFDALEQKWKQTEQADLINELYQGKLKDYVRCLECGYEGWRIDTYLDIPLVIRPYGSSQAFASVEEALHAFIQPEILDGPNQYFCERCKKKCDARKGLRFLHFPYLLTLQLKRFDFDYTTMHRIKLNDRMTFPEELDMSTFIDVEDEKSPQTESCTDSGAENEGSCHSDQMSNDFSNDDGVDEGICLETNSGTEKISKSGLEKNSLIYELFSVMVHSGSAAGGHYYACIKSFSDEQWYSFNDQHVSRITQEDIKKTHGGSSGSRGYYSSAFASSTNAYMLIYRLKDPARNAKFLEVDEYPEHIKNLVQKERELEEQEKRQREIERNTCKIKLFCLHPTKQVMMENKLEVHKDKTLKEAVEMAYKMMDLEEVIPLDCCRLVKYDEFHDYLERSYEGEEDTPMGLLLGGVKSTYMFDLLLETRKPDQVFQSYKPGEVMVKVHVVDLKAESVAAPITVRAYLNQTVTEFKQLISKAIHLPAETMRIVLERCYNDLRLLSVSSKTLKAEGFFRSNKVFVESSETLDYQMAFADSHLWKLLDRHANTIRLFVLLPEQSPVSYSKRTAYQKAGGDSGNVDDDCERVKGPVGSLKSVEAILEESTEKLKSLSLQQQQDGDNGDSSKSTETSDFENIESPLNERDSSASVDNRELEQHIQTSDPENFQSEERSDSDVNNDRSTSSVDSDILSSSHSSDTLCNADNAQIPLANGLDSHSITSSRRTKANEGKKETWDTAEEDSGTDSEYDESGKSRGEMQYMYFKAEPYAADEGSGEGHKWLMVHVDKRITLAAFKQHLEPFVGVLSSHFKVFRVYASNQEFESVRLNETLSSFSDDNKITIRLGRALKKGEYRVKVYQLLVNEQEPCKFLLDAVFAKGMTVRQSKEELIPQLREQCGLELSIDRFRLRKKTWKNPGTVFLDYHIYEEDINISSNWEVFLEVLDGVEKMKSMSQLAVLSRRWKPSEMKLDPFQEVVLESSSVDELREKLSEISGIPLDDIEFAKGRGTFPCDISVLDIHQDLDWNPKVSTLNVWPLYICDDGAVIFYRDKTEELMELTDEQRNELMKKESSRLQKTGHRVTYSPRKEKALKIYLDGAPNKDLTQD
Summary of the method: as §1

[4] = molecular target: T3, USP48 (UniProt Q86UV5)
T3 sequence (whole entry): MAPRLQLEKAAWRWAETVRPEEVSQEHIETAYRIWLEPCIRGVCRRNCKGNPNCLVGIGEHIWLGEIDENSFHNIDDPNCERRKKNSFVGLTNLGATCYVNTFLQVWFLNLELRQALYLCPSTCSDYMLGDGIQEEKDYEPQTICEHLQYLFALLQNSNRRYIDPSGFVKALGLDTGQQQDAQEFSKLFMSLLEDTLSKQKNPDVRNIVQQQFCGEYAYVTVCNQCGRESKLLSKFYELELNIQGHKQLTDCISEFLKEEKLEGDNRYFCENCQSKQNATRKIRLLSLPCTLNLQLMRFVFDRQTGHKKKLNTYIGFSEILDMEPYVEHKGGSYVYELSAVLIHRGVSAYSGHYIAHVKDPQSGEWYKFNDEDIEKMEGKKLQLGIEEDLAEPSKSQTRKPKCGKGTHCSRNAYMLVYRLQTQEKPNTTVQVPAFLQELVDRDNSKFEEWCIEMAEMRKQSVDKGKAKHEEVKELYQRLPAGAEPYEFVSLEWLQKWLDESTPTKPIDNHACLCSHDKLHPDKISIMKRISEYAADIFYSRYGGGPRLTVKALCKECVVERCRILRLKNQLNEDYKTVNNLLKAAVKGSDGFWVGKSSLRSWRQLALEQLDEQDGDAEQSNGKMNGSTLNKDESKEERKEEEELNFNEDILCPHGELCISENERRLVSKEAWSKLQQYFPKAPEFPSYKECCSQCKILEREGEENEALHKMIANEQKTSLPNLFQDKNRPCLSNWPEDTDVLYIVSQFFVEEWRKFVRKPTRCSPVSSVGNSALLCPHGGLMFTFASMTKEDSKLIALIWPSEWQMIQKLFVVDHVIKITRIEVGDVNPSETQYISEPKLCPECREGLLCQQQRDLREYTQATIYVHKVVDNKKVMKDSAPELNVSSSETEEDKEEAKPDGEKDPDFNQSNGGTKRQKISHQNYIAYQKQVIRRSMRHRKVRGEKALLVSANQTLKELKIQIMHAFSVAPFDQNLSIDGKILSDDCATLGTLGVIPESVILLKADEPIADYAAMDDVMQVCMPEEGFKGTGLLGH
Summary of the method: as §1

[5] = molecular target: T4, USP5 (UniProt P45974)
T4 sequence (whole entry): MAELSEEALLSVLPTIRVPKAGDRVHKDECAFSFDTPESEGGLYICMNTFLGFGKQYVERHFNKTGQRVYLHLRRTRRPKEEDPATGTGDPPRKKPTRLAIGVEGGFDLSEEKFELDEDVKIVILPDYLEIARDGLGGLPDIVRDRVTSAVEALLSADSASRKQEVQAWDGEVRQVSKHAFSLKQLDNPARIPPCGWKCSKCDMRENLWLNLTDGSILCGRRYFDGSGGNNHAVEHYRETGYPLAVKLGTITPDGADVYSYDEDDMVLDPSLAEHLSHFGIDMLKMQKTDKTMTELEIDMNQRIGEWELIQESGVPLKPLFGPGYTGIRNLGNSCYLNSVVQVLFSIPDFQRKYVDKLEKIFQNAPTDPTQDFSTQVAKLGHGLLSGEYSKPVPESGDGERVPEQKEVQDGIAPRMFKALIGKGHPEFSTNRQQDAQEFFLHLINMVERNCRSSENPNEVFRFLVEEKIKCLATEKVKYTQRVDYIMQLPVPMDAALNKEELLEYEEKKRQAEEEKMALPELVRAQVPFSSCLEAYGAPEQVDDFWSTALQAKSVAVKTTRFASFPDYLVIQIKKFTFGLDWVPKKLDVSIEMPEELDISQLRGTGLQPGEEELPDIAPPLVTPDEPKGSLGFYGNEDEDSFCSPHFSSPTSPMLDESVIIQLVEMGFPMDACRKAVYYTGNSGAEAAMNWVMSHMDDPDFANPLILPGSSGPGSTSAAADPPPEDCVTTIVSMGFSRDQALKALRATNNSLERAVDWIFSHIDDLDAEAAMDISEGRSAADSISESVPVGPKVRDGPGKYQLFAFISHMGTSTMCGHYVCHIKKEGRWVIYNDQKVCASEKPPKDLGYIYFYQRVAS
Summary of the method: as §1

[6] = molecular target: USP54 (UniProt Q70EL1)
Chain of USP54 (Q70EL1 whole entry): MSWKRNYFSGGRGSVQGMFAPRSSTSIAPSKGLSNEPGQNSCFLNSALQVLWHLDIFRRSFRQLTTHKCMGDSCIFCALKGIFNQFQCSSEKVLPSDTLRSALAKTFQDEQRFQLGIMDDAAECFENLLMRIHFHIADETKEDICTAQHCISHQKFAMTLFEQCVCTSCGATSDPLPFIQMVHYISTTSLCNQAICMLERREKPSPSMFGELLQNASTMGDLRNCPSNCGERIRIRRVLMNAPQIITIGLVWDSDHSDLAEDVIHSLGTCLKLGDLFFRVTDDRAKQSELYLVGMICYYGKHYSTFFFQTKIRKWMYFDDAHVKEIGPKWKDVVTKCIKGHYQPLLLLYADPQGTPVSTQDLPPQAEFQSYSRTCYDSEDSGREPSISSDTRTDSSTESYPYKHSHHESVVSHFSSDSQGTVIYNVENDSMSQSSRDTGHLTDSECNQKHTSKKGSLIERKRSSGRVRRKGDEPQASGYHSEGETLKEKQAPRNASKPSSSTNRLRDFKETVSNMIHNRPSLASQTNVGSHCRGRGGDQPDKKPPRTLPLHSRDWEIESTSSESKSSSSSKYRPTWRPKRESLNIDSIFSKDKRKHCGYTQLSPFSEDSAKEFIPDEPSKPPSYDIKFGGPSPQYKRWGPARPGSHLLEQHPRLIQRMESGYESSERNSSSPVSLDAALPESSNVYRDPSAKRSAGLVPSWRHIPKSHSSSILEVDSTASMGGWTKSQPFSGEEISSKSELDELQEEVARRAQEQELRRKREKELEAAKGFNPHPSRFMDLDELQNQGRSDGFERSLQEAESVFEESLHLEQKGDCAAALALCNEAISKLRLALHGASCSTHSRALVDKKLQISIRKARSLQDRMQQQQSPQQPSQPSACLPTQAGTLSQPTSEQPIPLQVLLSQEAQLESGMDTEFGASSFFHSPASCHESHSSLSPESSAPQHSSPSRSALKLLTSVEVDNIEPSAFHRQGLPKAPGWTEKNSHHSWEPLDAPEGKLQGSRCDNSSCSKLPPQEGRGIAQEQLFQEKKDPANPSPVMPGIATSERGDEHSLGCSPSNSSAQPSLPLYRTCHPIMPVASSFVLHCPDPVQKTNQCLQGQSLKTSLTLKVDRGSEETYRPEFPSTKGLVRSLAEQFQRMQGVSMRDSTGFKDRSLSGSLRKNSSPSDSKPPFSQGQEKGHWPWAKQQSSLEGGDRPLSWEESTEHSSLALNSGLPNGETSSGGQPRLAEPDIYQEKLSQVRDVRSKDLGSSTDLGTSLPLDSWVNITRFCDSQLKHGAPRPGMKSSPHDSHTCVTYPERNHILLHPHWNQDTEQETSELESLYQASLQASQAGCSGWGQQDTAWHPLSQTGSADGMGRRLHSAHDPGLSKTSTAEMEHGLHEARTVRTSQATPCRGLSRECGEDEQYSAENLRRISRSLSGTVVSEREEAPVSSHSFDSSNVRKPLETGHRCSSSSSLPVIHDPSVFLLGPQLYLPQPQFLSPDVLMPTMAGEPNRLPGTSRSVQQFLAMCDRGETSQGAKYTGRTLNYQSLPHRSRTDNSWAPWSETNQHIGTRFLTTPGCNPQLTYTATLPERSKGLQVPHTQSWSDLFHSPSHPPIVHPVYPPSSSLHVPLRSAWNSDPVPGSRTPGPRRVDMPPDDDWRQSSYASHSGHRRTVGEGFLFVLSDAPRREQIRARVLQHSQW
Summary of the method: as §1

[7] = molecular target: USP7 (UniProt Q93009)
Summary of the method: as §1

[8] = molecular target: T5, USP8 (UniProt P40818)
T5 sequence (whole entry): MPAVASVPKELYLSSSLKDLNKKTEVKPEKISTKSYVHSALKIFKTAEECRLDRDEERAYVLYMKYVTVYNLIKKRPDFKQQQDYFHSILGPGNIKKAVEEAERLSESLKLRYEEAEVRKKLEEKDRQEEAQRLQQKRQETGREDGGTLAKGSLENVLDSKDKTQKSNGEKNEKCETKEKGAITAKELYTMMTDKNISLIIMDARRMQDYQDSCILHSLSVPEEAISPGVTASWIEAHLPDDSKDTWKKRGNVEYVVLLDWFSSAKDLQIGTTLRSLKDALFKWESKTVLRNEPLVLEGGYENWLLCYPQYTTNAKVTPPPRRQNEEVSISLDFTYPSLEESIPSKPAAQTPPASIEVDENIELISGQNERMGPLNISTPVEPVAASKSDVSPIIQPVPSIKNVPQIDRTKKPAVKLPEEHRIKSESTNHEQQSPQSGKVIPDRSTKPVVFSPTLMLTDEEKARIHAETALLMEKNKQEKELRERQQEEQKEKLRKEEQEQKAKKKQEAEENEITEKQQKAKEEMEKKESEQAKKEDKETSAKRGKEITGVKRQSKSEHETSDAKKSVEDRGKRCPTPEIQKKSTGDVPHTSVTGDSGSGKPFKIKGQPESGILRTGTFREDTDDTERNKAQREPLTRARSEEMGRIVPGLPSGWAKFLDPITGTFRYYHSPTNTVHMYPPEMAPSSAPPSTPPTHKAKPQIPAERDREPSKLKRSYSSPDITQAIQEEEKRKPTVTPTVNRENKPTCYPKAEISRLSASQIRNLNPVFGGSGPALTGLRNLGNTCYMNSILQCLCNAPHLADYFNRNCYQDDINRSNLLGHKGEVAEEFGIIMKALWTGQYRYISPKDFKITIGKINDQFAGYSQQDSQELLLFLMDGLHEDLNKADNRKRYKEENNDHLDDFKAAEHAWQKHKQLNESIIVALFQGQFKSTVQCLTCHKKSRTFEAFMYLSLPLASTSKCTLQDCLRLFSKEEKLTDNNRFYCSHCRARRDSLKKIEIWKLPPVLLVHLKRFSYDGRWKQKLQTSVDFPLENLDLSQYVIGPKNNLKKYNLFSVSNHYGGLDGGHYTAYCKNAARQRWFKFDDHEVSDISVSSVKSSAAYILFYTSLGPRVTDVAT
Summary of the method: as §1

[9] = molecular target: USP9X (UniProt Q93008)
Chain of USP9X (Q93008 whole entry): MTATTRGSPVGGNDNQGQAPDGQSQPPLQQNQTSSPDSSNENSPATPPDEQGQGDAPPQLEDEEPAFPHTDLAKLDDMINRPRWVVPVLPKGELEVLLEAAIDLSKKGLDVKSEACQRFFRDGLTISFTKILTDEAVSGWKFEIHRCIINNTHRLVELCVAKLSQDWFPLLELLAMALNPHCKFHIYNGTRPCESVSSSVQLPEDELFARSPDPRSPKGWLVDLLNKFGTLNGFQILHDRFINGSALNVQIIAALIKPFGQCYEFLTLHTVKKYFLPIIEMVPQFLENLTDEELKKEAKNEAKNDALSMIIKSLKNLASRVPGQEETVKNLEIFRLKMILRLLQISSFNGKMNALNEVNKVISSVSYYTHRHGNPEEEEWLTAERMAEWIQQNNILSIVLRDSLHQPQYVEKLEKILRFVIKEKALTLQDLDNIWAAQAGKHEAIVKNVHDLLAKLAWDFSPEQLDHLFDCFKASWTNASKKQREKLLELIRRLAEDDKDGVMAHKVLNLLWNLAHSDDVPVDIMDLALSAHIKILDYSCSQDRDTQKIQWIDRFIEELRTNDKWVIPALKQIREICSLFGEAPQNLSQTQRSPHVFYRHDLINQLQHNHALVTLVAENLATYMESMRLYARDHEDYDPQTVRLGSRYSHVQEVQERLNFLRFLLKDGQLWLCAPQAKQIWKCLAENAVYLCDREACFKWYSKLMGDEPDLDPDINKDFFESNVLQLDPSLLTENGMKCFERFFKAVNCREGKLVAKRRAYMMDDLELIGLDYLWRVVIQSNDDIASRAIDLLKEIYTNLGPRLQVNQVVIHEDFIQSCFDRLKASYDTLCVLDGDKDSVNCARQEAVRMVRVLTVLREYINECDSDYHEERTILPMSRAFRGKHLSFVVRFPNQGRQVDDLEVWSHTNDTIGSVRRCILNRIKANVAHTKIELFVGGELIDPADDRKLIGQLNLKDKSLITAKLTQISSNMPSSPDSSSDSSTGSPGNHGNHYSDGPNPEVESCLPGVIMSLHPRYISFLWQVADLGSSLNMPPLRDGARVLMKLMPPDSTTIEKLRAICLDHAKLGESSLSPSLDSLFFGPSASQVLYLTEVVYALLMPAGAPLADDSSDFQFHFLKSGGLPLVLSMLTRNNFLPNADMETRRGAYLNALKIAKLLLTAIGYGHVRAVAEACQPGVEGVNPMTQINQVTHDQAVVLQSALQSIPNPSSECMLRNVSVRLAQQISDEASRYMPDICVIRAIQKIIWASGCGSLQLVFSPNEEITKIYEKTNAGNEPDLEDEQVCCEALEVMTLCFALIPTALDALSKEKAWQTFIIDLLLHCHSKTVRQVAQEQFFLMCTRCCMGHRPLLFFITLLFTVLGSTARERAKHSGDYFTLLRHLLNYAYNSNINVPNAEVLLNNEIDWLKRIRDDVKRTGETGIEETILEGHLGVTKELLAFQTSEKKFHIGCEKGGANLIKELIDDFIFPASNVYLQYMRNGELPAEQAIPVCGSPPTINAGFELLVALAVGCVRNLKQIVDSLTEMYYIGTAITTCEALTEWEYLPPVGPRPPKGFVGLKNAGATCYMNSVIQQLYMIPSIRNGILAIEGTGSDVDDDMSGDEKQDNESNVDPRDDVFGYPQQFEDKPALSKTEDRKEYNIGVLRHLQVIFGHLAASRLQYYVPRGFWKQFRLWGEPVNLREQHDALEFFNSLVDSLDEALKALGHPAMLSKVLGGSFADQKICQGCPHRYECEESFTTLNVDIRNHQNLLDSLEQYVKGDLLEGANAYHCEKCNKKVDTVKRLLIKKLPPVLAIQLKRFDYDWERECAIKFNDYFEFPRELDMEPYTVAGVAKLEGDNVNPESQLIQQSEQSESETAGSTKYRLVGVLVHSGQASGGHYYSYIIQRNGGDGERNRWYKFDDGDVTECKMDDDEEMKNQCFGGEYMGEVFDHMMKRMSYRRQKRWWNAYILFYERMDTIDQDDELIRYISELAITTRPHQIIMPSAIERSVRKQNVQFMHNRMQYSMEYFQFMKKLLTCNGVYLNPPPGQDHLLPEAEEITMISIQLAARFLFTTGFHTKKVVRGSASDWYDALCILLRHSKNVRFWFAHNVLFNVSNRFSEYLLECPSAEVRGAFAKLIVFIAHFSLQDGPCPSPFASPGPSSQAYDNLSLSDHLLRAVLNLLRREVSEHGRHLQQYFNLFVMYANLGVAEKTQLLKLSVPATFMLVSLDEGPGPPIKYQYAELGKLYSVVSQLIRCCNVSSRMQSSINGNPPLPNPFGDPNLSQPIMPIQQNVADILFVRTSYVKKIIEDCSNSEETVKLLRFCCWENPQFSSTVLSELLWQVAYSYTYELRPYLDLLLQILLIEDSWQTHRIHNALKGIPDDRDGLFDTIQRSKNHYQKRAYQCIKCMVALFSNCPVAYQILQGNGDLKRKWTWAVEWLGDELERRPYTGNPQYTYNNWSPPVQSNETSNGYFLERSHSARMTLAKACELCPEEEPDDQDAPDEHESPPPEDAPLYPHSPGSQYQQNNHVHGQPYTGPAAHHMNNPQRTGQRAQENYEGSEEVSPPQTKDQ
Summary of the method: as §1

[10] = molecular target: UniProt O00487
Chain of UniProt O00487 (O00487 whole entry): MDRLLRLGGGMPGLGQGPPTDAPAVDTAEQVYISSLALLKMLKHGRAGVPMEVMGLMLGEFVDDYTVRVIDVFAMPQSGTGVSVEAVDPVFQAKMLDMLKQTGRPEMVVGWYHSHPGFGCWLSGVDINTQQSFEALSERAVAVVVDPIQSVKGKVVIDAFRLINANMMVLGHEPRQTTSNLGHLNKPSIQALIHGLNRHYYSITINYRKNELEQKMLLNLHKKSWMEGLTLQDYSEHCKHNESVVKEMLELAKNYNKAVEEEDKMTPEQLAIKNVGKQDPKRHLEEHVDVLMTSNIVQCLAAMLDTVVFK
Summary of the method: as §1

Measured: log2 ratio of Biotin-Ahx-Ub-VS probe labelling

Cc1nnc(C(NC(=O)CCl)c2ccccc2)n1C (stereo not given)
inactive: [1] 0.478 | [2] 0.418 | [3] 0.26 | [4] 0.313 | [5] 0.627 | [6] 0.407 | [7] 0.438 | [8] 0.467 | [9] 0.432 | [10] 0.442
